Hit rate of the full screen: of about 350,000 compounds, about 31,000 (8.9%) were called active. Another 15% or so got no clear call; they are omitted. For the sample, actives were picked, then their nearest neighbours and some compounds at random. Values without a mark were called inactive. Calls come from the whole dose curve; as a rule, active = well fitted inhibition curve with a large enough effect; inconclusive = small, poorly fitted or top-dose-only effect; inactive = no such curve, though single readings can be large or run the other way.
Each molecule was assayed against Histone-lysine N-methyltransferase EHMT2 (Homo sapiens) (UniProt Q96KQ7) (assay: qHTS Assay for Inhibitors of Histone Lysine Methyltransferase G9a). Settings: G9a H3K9 monomethylation, AlphaScreen, 2 h; series mostly up to 59 µM; activity, negative = inhibition: at the top concentration.
Sequence of Histone-lysine N-methyltransferase EHMT2 (Homo sapiens) (Q96KQ7 913-1193 limits assumed): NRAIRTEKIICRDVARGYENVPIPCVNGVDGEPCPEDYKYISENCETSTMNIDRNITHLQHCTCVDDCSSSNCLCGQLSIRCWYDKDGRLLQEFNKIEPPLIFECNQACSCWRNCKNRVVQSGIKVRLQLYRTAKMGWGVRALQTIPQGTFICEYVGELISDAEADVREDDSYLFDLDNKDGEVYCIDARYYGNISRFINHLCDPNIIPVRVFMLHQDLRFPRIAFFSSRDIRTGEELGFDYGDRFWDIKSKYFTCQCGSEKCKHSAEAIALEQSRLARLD
Method in brief: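 Enzyme 20 nM + cpd, 15 min RT; add b-H3K9 pep 500 nM / SAM 20 uM; 2 h RT; anti-H3K9me1 Ab 0.5 ug/mL + SA donor / anti-rabbit acceptor beads 20 ug/mL each, 10 min; AlphaScreen read.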
% is set by controls: 0 for no effect and ±100 for the full control effect; potency is the fitted concentration of half-maximal effect.
Note: nearly all actives have a fitted effect of over 75% in size.

SMILES | activity, negative = inhibition | Potency
COc1ccccc1C1CCN(c2ccc([N+](=O)[O-])cn2)CC1 | -8.3% [at 102 µM] | –
CCN(CC)S(=O)(=O)c1ccc(-c2cn3ccc(C)cc3n2)cc1 | 4.83% [at 0.501 µM] | –
O=C1/C(=C/c2cccs2)CCc2ccccc21 | 10.6% [at 102 µM] | –
N#Cc1c(-c2ccccc2)c(-c2ccccc2)n[nH]c1=O | 1.71% [at 102 µM] | –
OCCn1c(-c2ccccc2)csc1=Nc1ccccc1 | – | 44.7 µM (active)
O=C1C=C(c2cccc(Cl)c2)C[C@@H](c2ccc(F)cc2)C1 | 6.54% [at 0.501 µM] | –
O=C(C1CCCO1)N1CCC(c2nc3ccccc3[nH]2)CC1 (stereo not given) | -28.9% [at 12.7 µM] | –
Cc1ccccc1CSc1nnc(-c2cccnc2)n1N | 3.07% [at 12.7 µM] | –
Cc1cccc(C(=O)N2CCCN(C(=O)c3cccc(C)c3)CC2)c1 | -5.03% [at 12.7 µM] | –
Cc1cc(C)cc(N)c1 | 2.02% [at 0.501 µM] | –
CCOc1ccc(CCNC(=O)CCc2nnc3ccc(N4CCCC4)nn23)cc1OCC | -10.3% [at 102 µM] | –
COc1ccc(/C=C/C(=O)N2CCCC2)cc1OC | 47.4% [at 102 µM] | –
CCN(c1ccccc1)S(=O)(=O)c1ccc(OCC(=O)N2CCCC2)cc1 | 12.7% [at 2.33 µM] | –
COc1ccc(-c2nc(CS(=O)(=O)CC(=O)NCc3cccc(Br)c3)c(C)o2)cc1 | – | 44.7 µM (active)
COC(=O)CN1C(=O)C(C)(C)Oc2ccc(C(=O)Nc3cccc(OC)c3)cc21 | 15.9% [at 102 µM] | –
Cc1cc(C)n(-c2nc(O)cc(=O)[nH]2)n1 | – | 4.47 µM (active)
O=C(Nc1cccc(Cl)c1N1CCOCC1)c1ccc2c(c1)OCCO2 | -12% [at 102 µM] | –
Cc1ccsc1/C=C1\SC(N2CCOCC2)=NC1=O | 12.5% [at 12.7 µM] | –
Cc1ccc(Oc2c(C(F)(F)F)oc3c(CN4CCCCC4)c(O)ccc3c2=O)cc1 | -2.63% | –
CCCCC(=O)OC1=CN(Cc2ccccc2)S(=O)(=O)c2ccccc21 | 111% | –
CN(C)CCn1c2c(c(SCC(=O)Nc3ccccc3C(F)(F)F)nc1=O)CCCC2 | 7.38% [at 0.501 µM] | –
Cc1ccc(C)c(Oc2c(C(F)(F)F)oc3c(CN4CCN(C)CC4)c(O)ccc3c2=O)c1 | -27.1% | –
O=C(OCC(=O)N1CCc2ccccc21)C1CCCN1S(=O)(=O)c1ccc(Cl)cc1 (stereo not given) | 0.8% [at 2.33 µM] | –
COc1ccc(S(=O)(=O)c2c(Nc3cccc(Cl)c3)sc(C(=O)c3ccccc3)c2N)cc1 | 1.28% | –
CC(C)C(NC(=O)c1c(F)cccc1F)C(=O)NCc1ccncc1 (stereo not given) | – | inactive

SMILES | activity, negative = inhibition | Potency
CS(=O)(=O)N1CCN=C1SCc1ccc(F)cc1 | 53.4% [at 102 µM] | –
O=C(OCC(=O)N1CCN(C(=O)c2ccco2)CC1)c1ccc(Cl)c(Cl)c1 | 16.1% [at 12.7 µM] | –
COC(=O)c1cc(S(=O)(=O)N2CCN(c3cc(Cl)ccc3C)CC2)c[nH]1 | -11.2% | –
Cc1ccc(CN2C(=O)N/C(=C/c3cc(C)n(-c4ccccn4)c3C)C2=O)cc1 | -0.497% | –
COc1ccc(NC(=O)c2sccc2SCC#N)cc1 | – | 7.94 µM (active)
COc1ccccc1-c1cc2nc(C)c(CCC(=O)NC3CCCCC3)c(C)n2n1 | 1.59% | –
CC(C)Cn1c(N)c(C(=O)NCc2cccs2)c2nc3ccccc3nc21 | 93.7% | –
COc1cccc(NC(=O)CN(C)C(=O)/C=C/c2cn(-c3ccccc3)nc2-c2cccs2)c1 | -31.2% [at 102 µM] | –
CC(=O)Cc1nsc(NC(=O)c2ccc(Cl)cc2Cl)n1 | -27.6% [at 102 µM] | –
CCCCN(C(=O)c1nn(C)c(=O)c2ccccc12)c1c(N)n(CCC)c(=O)[nH]c1=O | -30.6% [at 12.7 µM] | –
CCN(CC)c1ccc(NC(=O)C2CCC(CNc3c(N4CCCC4)c(=O)c3=O)CC2)c(C)c1 (stereo not given) | – | 39.8 µM (active)
CCc1ccc(Sc2cc(C(=O)NCCCOC(C)C)c3ccccc3n2)cc1 | 14.5% | –
CCOC(=O)c1c(C)[nH]c(C(=O)OCC(=O)c2ccc(OC)cc2OC)c1C | 4.02% [at 0.501 µM] | –
COC(=O)C1=C(C(=O)OC)C(c2cc([N+](=O)[O-])ccc2O)c2sc(=O)[nH]c2S1 (stereo not given) | – | 44.7 µM (active)
Cc1nc(N)nc(SCc2ccc([N+](=O)[O-])cc2)c1N | -1.52% [at 12.7 µM] | –
CSC(=S)N/N=C/c1c[nH]c2ccccc12 | -9.3% | –
O=C(CSc1nc2ccc([N+](=O)[O-])cc2[nH]1)c1ccc(Cl)cc1 | – | 5.01 µM (active)
COc1ccc(-n2ncc3c2CC(C)(C)CC3NC(=O)CCc2c(C)nn(C)c2C)cc1 (stereo not given) | 22.3% [at 102 µM] | –
CC(=O)Nc1cccc(NC(=O)CSc2cn(CC(=O)N3CCCC3)c3ccccc23)c1 | -7.24% | –
Cc1ccccc1CNC(=O)c1ccc(NC(=O)N2CCCCc3ccccc32)cc1 | 15.8% | –
Cc1ccccc1OCC(=O)Nc1ccc2c(c1)ncn2C | -10.2% [at 0.501 µM] | –
CC(C)c1ccc2oc(=O)cc(CN3CCN(Cc4ccccc4)CC3)c2c1 | – | 50.1 µM (active)
Nc1c(Cl)cc(-c2csc(N3CCCC3c3nc4cc(Cl)c(Cl)cc4n3CCOCCO)n2)cc1Cl (stereo not given) | 23.4% [at 102 µM] | –
O=C(Nc1ccc2c(c1)OCO2)C1CC1(Cl)Cl (stereo not given) | 2.4% [at 12.7 µM] | –
COCC1CCN(C(=O)C2CCC(=O)N(Cc3cccc(C(F)(F)F)c3)C2)CC1 (stereo not given) | 15.3% [at 12.7 µM] | –

SMILES | activity, negative = inhibition | Potency
Cc1nnc(SCc2cc(=O)c3cc(F)ccc3[nH]2)n1C | -1.44% | –
CCOc1cc(/C=C/C(=O)OCC(=O)NCCN2C(=O)CSC2=O)ccc1OCC(C)C | 17.6% [at 12.7 µM] | –
COc1ccc(CCNC(=O)COC(=O)c2cc(=O)c3ccccc3o2)cc1 | 21.3% [at 12.7 µM] | –
Cn1nccc1C(=O)NC1CCCc2c1cnn2-c1ccccc1F (stereo not given) | 16.6% [at 0.501 µM] | –
CCn1c2ccccc2c2cc(NC(=O)COc3ccc(C)cc3C)ccc21 | -36% | –
Cc1cccc(NC(=O)CSc2nnc(CNC(=O)c3cccc(C)c3)n2-c2ccccc2)c1 | -46.9% | –
COc1ccccc1/C=C/c1nc(C#N)c(NC(C)c2ccccc2)o1 (stereo not given) | -49.3% | –
COc1cc(C(=O)OCc2ccc([N+](=O)[O-])cc2)cc(OC)c1OC | 14.7% [at 102 µM] | –
CC(C)(C)c1ccc(C(=O)N2CCC(c3nc(-c4ccc(S(=O)(=O)N5CCCC5)cc4)no3)CC2)cc1 | -29% | –
O=C(c1ccc(Cl)c(S(=O)(=O)N2CCCCC2)c1)N1CCCCCC1 | 28.7% [at 102 µM] | –
CCC(=O)Nc1c(C(=O)N2CCN(c3ccc(F)cc3)CC2)oc2ccccc12 | 2.14% | –
CCCOc1cccc(C(=O)Nc2cccc(NC(=O)c3ccc(C(C)(C)C)cc3)c2)c1 | -0.125% | –
COC(=O)c1ccc(COc2cc([N+](=O)[O-])cc3cccnc23)cc1 | -18.3% [at 102 µM] | –
CC1=C(C(=O)OCc2ccc(C)cc2)C(c2ccccc2Cl)CC(=O)N1 (stereo not given) | -30.3% | –
CC(C)C(C)(C#N)NC(=O)CSc1nc2scc(-c3ccccc3)c2c(=O)[nH]1 (stereo not given) | – | 28.2 µM (active)
CCOc1ccc(N(CC)C(=O)c2noc3c2COc2ccc(C)cc2-3)cc1 | 10.9% | –
CC(C)c1ccc2oc(-c3cc(NC(=O)c4cccs4)ccc3Cl)nc2c1 | 15.9% | –
CCOC(=O)c1cc(=O)c2ccc(OCc3ccccc3)cc2o1 | -4.05% [at 102 µM] | –
Cn1cccc1C(=O)N1CCc2ccccc2C1 | – | 2 µM (active)
S=c1[nH]nc(-c2ccccc2)n1/N=C/c1c[nH]c2ccccc12 | – | 1.58 µM (active)
CCN(C(=O)COC(=O)C1CCN(S(=O)(=O)c2ccc(C)c(C)c2)CC1)C1CCS(=O)(=O)C1 (stereo not given) | 7.98% [at 2.33 µM] | –
C/C=C/c1ccc(OCC(O)CN2CCCCCCC2)c(OC)c1 (stereo not given) | – | 20 µM (active)
CCOC(=O)c1ccc(NC2Nc3cc(C)nn3S2)cc1 (stereo not given) | – | 3.16 µM (active)
Cc1cc(/C=C(/C#N)C(=O)Nc2ccc(Cl)cc2)c(C)n1-c1cccnc1 | 23.3% | –
CCOC(=O)c1ccc(CSc2nnc3cc(C)c4ccccc4n23)cc1 | -31.5% | –

SMILES | activity, negative = inhibition | Potency
COc1ccccc1C(=O)NC(=S)Nc1ccccc1N1CCCCC1 | 5.98% [at 102 µM] | –
CCOc1cc(C(=S)N2CCOCC2)ccc1O | – | 4.47 µM (active)
COc1ccc(N/N=C2/CCCCC2=O)cc1 | – | 10 µM (active)
N#CCC(=O)Nc1ccc(C(=O)OCC(=O)Nc2sc3c(c2C#N)CCCC3)cc1 | – | 50.1 µM (active)
CCOC(=O)C1CCCN(C(=O)Cn2ncc3c(C)n(Cc4ccc(F)cc4)c(C)c3c2=O)C1 (stereo not given) | 13% | –
CC1(C)NC(=O)N(CC(=O)N2CCN(S(=O)(=O)c3ccccc3F)CC2)C1=O | 22.5% [at 12.7 µM] | –
FC(F)Oc1ccc(NC(=S)NCc2ccco2)cc1Cl | – | 50.1 µM (active)
CCN1CCN(CCCNC(=O)c2cnn(-c3ccc(C)cc3C)c2C2CCN(C(=O)OC(C)(C)C)CC2)CC1 | 8.42% | –
COc1ccc(-n2cc(-c3ccccc3)c3c(=S)nc[nH]c32)cc1 | 20.3% [at 102 µM] | –
Cc1ccccc1-c1nnc(SCC(=O)NCc2ccc3c(c2)OCO3)n1C | -10.1% [at 12.7 µM] | –
C=CCn1c(SCc2ccccc2)nc2c1c(=O)[nH]c(=O)n2C | – | 31.6 µM (active)
CC1=C(C(=O)Nc2ccccc2)C(c2ccc(C)cc2)n2nc(SCc3ccccc3C)nc2N1 (stereo not given) | 9.21% | –
CCc1ccccc1NC(=O)Cn1c(=O)n(-c2cccc(C)c2)c(=O)c2c1c1cc(OC)ccc1n2C | 0.155% | –
O=C(CSc1nnc(COc2ccc(Cl)cc2)n1Cc1ccco1)N1CCNC1=O | -16.3% [at 0.501 µM] | –
Cc1ccc(CNC(=O)COc2ccc3c(c2)CCC3)cc1 | 26.7% | –
O=C(CN1CCN(c2ccc(Cl)cc2)CC1)c1ccccc1 | – | 8.91 µM (active)
CCCC(=O)Nc1cc(C(=O)NCc2ccc(OC)cc2)ccc1S(=O)(=O)c1ccc(Cl)cc1 | -30.6% | –
COC(=O)c1cccc(-n2[nH]nnc2=S)c1 | – | 8.91 µM (active)
Cc1ccc(-c2nn(-c3ccccc3)cc2C(=O)NCCCN2CCCC2=O)cc1 | -28.8% [at 102 µM] | –
N/C(=N\OC(=O)c1ccc2c(c1)OCO2)c1ccc(Br)cc1 | -36.4% [at 102 µM] | –
CCN1C(=O)[C@H]2[C@@H](c3ccc(C)cc3)N3C(=O)N(c4cccc(Br)c4)C(=O)[C@@]3(CC)[C@H]2C1=O | -0.448% [at 2.33 µM] | –
COc1ccc(S(=O)(=O)n2nc(C)c(S(=O)(=O)N3CCCCCC3)c2C)cc1 | -1.88% | –
Cc1cccc(C(=O)Nc2ccc(-c3nc4ccccc4s3)c(C)c2)c1 | 10.3% | –
CCOc1ccc(C(CC(=O)O)NC(=O)Cc2ccccc2)cc1OC (stereo not given) | -10.4% [at 102 µM] | –
COc1ccc(NC(=O)CN(C)C(=O)c2n[nH]c3ccccc23)cc1 | -20.6% [at 102 µM] | –

Source: PubChem BioAssay AID504332 (National Center for Advancing Translational Sciences (NCATS), 2011)
